According to article PMC5540273 (PLoS ONE, 2017):

Tests used:
Conditions in all cases: concentration: 1 μM, replicates: in singlicate; n = 1
AAK1 = tested on: AAK1
ABL1-nonphosphorylated = tested on: ABL1-nonphosphorylated
ABL1-phosphorylated = tested on: ABL1-phosphorylated
ABL2 = tested on: ABL2
ACVR1B = tested on: ACVR1B
ACVR1 = tested on: ACVR1
ACVR2A = tested on: ACVR2A
ACVR2B = tested on: ACVR2B
ACVRL1 = tested on: ACVRL1
ADCK3 = tested on: T1, ADCK3
T1 construct: gene CABC1

ADCK4 = tested on: ADCK4
AKT1 = tested on: AKT1
AKT2 = tested on: AKT2
AKT3 = tested on: AKT3
ALK = tested on: ALK
AMPK-alpha1 = tested on: T2, AMPK-alpha1
T2 construct: gene PRKAA1

AMPK-alpha2 = tested on: T3, AMPK-alpha2
T3 construct: gene PRKAA2

ANKK1 = tested on: ANKK1
ARK5 = tested on: T4, ARK5
T4 construct: gene NUAK1

ASK1 = tested on: T5, ASK1
T5 construct: gene MAP3K5
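Further: KINOMEscan kinase panel screen.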

Row | Compound | %Inh (AAK1) [%] | %Inh (ABL1-nonphosphorylated) [%] | %Inh (ABL1-phosphorylated) [%] | %Inh (ABL2) [%] | %Inh (ACVR1B) [%] | %Inh (ACVR1) [%] | %Inh (ACVR2A) [%] | %Inh (ACVR2B) [%] | %Inh (ACVRL1) [%] | %Inh (ADCK3) [%] | %Inh (ADCK4) [%] | %Inh (AKT1) [%] | %Inh (AKT2) [%] | %Inh (AKT3) [%] | %Inh (ALK) [%] | %Inh (AMPK-alpha1) [%] | %Inh (AMPK-alpha2) [%] | %Inh (ANKK1) [%] | %Inh (ARK5) [%] | %Inh (ASK1) [%]
1 | Nc1ncc(-c2ccc3nccc(-c4ccncc4)c3c2)cc1S(=O)(=O)N1CCCCC1 [GSK1693850] | 0 | 0 | 0 | 9 | 0 | 53 | 2 | 9 | 37 | 65 | 33 | 0 | 1 | 0 | 22 | 0 | 1 | 35 | 0 | 14
2 | CSc1ccc(NC2=C(c3ccc(Cl)cc3)C(=O)NC2=O)cc1 [SB-317658] | 0 | 0 | 0 | 0 | 13 | 0 | 15 | 0 | 23 | 1 | 0 | 9 | 8 | 10 | 0 | 23 | 30 | 3 | 0 | 0
3 | O=C(Nc1n[nH]c2nc(-c3ccccc3)ccc12)C1CC1 [SB-708999] | 100 | 62 | 41 | 16 | 22 | 6 | 9 | 37 | 0 | 2 | 12 | 14 | 9 | 0 | 3 | 17 | 12 | 63 | 8 | 18
4 | Cc1cc(-c2c(-c3ccc(F)cc3)ncn2CCCN2CCOCC2)nc(N)n1 [SB-222517] | 14 | 37 | 18 | 0 | 21 | 0 | 0 | 0 | 0 | 1 | 0 | 16 | 0 | 23 | 0 | 10 | 27 | 0 | 0 | 0
5 | COc1cc(Nc2nccc(N3CCC(NC(=O)Nc4ccc5c(c4)OCO5)C3)n2)cc(OC)c1OC (stereo not shown) [GSK1379766] | 66 | 0 | 0 | 0 | 0 | 11 | 0 | 0 | 0 | 0 | 69 | 0 | 2 | 0 | 63 | 2 | 10 | 36 | 24 | 4
6 | CNc1nccc(-c2ccc3c(N)n[nH]c3c2)n1 [GSK2206003] | 74 | 7 | 3 | 20 | 10 | 7 | 8 | 67 | 0 | 1 | 26 | 0 | 0 | 0 | 33 | 0 | 0 | 33 | 0 | 0
7 | Cc1ccccc1CC(=O)N1CCc2cc(-c3cn(C)c4ncnc(N)c34)ccc21 [GSK2603346] | 3 | 50 | 25 | 29 | 0 | 0 | 0 | 65 | 11 | 3 | 3 | 0 | 4 | 0 | 20 | 18 | 23 | 0 | 42 | 30
8 | Cn1cc(-c2cnc(N)c3c(-c4ccc5c(c4)CCN5C(=O)Cc4ccccc4)csc23)cn1 [GSK2593074] | 0 | 99.7 | 89 | 81 | 9 | 7 | 0 | 0 | 0 | 7 | 0 | 14 | 0 | 8 | 0 | 17 | 0 | 0 | 3 | 21
9 | CN(C)CCOc1ccc(-c2cc(-c3ccc(Cl)c(O)c3)c(-c3ccncc3)[nH]2)cc1.Cl.Cl [SB-684387] | 0 | 50 | 59 | 34 | 90.5 | 31 | 0 | 51 | 0 | 33 | 21 | 0 | 0 | 55 | 18 | 0 | 11 | 8 | 1 | 15
10 | CN(c1ccc2c(c1)nc(NCc1ccccc1)n2C)c1ccnc(Nc2ccc(CS(C)(=O)=O)cc2)n1.Cl [GW811603] | 16 | 98.9 | 66 | 54 | 0 | 0 | 0 | 0 | 0 | 0 | 7 | 0 | 0 | 1 | 49 | 2 | 0 | 0 | 0 | 9
11 | Cc1ccc(O)cc1Nc1ccnc2cc(-c3ccc(CN4CCCCC4)o3)ccc12 [GW557777] | 10 | 100 | 99.9 | 100 | 79 | 99.4 | 18 | 94.7 | 90.3 | 4 | 88 | 0 | 3 | 0 | 0 | 0 | 0 | 0 | 0 | 37
12 | CN(C)c1ncnc2nc[nH]c12 [SKF-31736] | 30 | 38 | 27 | 0 | 0 | 1 | 0 | 0 | 0 | 0 | 19 | 0 | 0 | 0 | 0 | 0 | 0 | 0 | 0 | 0
13 | CC(C)c1nc(-c2ccc(F)c(NS(=O)(=O)c3c(F)cccc3F)c2)c(-c2ccnc(Nc3ccc(N4CCOCC4)nc3)n2)s1 [GSK1804250] | 7 | 99.8 | 98.8 | 99.3 | 91.9 | 87 | 0 | 75 | 52 | 99.4 | 88 | 0 | 13 | 2 | 26 | 59 | 69 | 23 | 21 | 0
14 | Cc1ccc(NC(=O)c2cccc(N3CCCCC3)c2)cc1-c1ccc(C(=O)NCC2CC2)cc1 [GSK1917008] | 0 | 0 | 0 | 25 | 0 | 14 | 6 | 10 | 2 | 27 | 1 | 0 | 8 | 2 | 19 | 0 | 28 | 3 | 28 | 12
15 | Nc1ncc(-c2cn[nH]c2)c2scc(-c3ccc4c(c3)CCN4C(=O)Cc3ccccc3)c12 [GSK2593067] | 52 | 99.2 | 81 | 89 | 0 | 0 | 0 | 16 | 0 | 0 | 0 | 0 | 2 | 0 | 0 | 11 | 16 | 1 | 26 | 5
16 | Cc1ccc(NC(=O)c2ccnc(N3CCCCC3)c2)cc1-c1ccc(C(=O)NCC2CC2)cc1 [GW775610] | 0 | 55 | 0 | 54 | 0 | 0 | 0 | 0 | 0 | 0 | 0 | 0 | 0 | 0 | 10 | 19 | 0 | 0 | 2 | 0
17 | Cc1cccc(Nc2nc(N[C@H]3CCCC[C@H]3N)ncc2C(N)=O)c1.Cl [GSK986310] | 55 | 0 | 8 | 24 | 0 | 5 | 0 | 11 | 0 | 17 | 29 | 0 | 28 | 0 | 61 | 39 | 29 | 95.7 | 40 | 0
